Drawing on PubChem BioAssay (NCI), this text covers growth for 40 compounds.

The structures appear in SMILES notation. Values joined by “and” are separate entries in the source; they are usually repeats but may differ in a detail not shown here. Equal values may be shown once. About 83,000 compounds went through this panel and 20% of them were active in at least one assay; those are over-represented in the sample as a whole.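 The endpoint reported here, percent growth, reads 100 for growth as untreated, 0 for no net growth and -100 for all cells dead.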 Active and inactive are the calls of the source. The calls were made as follows: active = growth percent below 10; inactive = the rest.

For the test, the system named is MDA-MB-468 breast. Nature of the test: NCI-60 one-dose screen, 48 h (100 = growth as untreated, 0 = no growth, -100 = all killed). To be noted: 10 µM unless noted.
In the case of `COc1cnc2c(c1)C(=O)c1c-2n(CCCN2CCN(C)CC2)c(=O)c2cc(Cl)ccc12`, the growth is 54.2% (inactive).
With `CCC(=O)Nc1nnc(Cc2ccc(OC)c(OC)c2)s1` the figure was -2.42% (active); with `FC(F)(F)C1=NNC(c2ccc3ccccc3c2)=NN1`, 108% (inactive); with `CCCCCC#CC1OC23CCCCC2C(C#N)(C(=N)O3)C1(C#N)C#N` (stereo not given), 92.6% (inactive).
With `CCN1CCN(c2ccc(NC(=O)Nc3nc4ccc(-c5ccccc5OC)cc4s3)cc2)CC1` the figure was -76.7% (active); with `COc1ccc(C2Nc3c(c(C(C)(C)C)nn3-c3ccccc3)C(=O)CS2)cc1` (stereo not given), 112% (inactive); with `CCSc1nc2c([nH]1)c(=O)n(C)c(=S)n2C`, 109% (inactive).
For `C/C(=N\Nc1ccc2ccccc2n1)c1ccccn1`, the growth was -36.1% (active).
In the case of `CC(C)(CO)N(CCO)CCO`, the growth is 95.1% (inactive).
The result for `C=CC(=O)Nc1cccc(-c2nc(SC)nc(NCCN3CCOCC3)c2C#N)c1` reads 97.8% (inactive).
The result for `Nc1ccc(S(=O)(=O)c2ccc(N)cc2)cc1` reads 97.5% (inactive) and 101% (inactive); that for `COC(=O)[C@]12CC[C@@H](C)[C@H](C)[C@@H]1C1=CC[C@@H]3[C@@]4(C)C(C=O)=C[C@@](C)(CO)C4=CC[C@@]3(C)[C@]1(C)CC2`, 20% (inactive); that for `Cc1ccc(-n2c(=S)[nH]c3sc4c(c3c2=O)CCC(=O)C4)cc1`, 51.1% (inactive).
The result for `CCS/C(Nc1ccccc1)=C(\C#N)C(=O)N/N=C/c1ccc(Cl)cc1Cl` reads 19.6% (inactive).
Turning to `C#CC[C@H](N)C(=O)O`, the growth is 101% [20 µM] (inactive).
With `CCOC(=O)c1c(C)nc2c(c1N)CC(=O)N2Cc1ccc(F)cc1` the figure was 91% (inactive); with `Nc1c2ccccc2nc2ccccc12`, -45.4% (active) and 2.95% (active) and 23% (inactive); with `Cc1cccc(/C=C\C(=O)c2ccccc2)c1`, 105% (inactive) and 99% (inactive).
The result for `CCCCCCCCCN1C(=O)/C(=c2\sc3n(c2=O)C2C(NN=3)N(CC)C(=O)N2CC)c2ccccc21` (stereo not given) reads 37.9% (inactive).
With `Nc1[nH]nc2nc(-c3ccccc3)n3c4ccccc4nc3c12` the figure was 88.7% (inactive); with `N#Cc1c(-c2ccccc2)nc(SCC2CO2)nc1N1CCOCC1` (stereo not given), 55.9% (inactive); with `O=C(NCCNC(=O)c1ccc(F)cc1)Nc1ccc(-n2cc(-c3ccncc3)c(-c3ccc(Cl)c(O)c3)n2)cc1`, -35.9% (active).
Take `C/C=C/C1=CN2C(=O)c3cc(OC4OC(C)C(NC)C(C)(O)C4O)c(C)cc3N=C[C@@H]2C1` (stereo not given in full): the growth is -52.9% (active).
The result for `CC[N+](C)(CC)CCCC(C)Nc1ccnc2cc(Cl)ccc12` (stereo not given) reads 119% (inactive).
The result for `C=C1CCC2C3(C)COC(c4ccccc4)OC3CCC2(C)C1C/C=C1/C(=O)OCC1OC(C)=O` (stereo not given) reads 53% (inactive); that for `Clc1ccc(-c2cc(-c3ccccc3)nc(N3CCN(CCCNc4ccnc5cc(Cl)ccc45)CC3)n2)cc1`, -34% (active); that for `COc1cc(/C=C2\CN(C)C/C(=C\c3cc(CN4CCCCC4)c(O)c(OC)c3)C2=O)cc(CN2CCCCC2)c1O`, 13% (inactive).
With `CCCn1cnc2c(c1=N)C(c1ccc(Cl)cc1)c1sc3c(C)cccc3c1O2` (stereo not given) the figure was 30.9% (inactive); with `CC(C)N=C(N/C(N)=N/c1nc2ccccc2s1)NC(C)C`, 66.4% (inactive).
With `CCCCCCCCCCC(=O)CCCCCCCCCC`, the growth was 107% (inactive).
With `Nc1ccc(Cl)c2c(=O)c3ccccc3[nH]c12` the figure was 34% (inactive); with `COc1ccc(-c2cc(-c3cc(OC)c(OC)c(OC)c3)c(C#N)c(=O)n2CCCCCC(=O)NO)cc1`, 97.4% (inactive).
With `COc1ccccc1N1CCN(C2=NN=C(c3cccc(Cl)c3)c3ccccc3C2)CC1` the figure was -1.01% (active); with `CCCCCn1sc(=O)n(Cc2ccc(CNC(=O)OCc3ccc4cccc(O)c4n3)cc2)c1=O`, -48.1% (active).
The result for `CCn1c(=S)sc2c(Nc3ccc(F)cc3)nc(-c3cccnc3)nc21` reads 79.8% (inactive); that for `O=c1cc(-c2ccccc2)[nH]c(=S)[nH]1`, 115% (inactive).
For the compound `CN(C)c1ccc(O)c2c1CC1CC3C(N(C)C)C(=O)C(C(N)=O)=C(O)C3(O)C(=O)C1=C2O` (stereo not given), the growth is 36.7% (inactive).
Turning to `O=c1oc2ccc(F)cc2c(=O)n1-c1ccc(F)cc1F`, the growth was -4.2% (active).
The result for `CCCCn1c(C)nc2ccc(Nc3nc(Cl)nc4nc[nH]c34)cc21` reads 34.6% (inactive); that for `O=C1[C@@H]2Cc3c([nH]c4ccccc34)[C@H](c3c(Cl)cccc3Cl)N2C(=O)CN1C1CCN(Cc2ccccc2)CC1`, -33.4% (active).
